Among the test systems are NCI-H23 lung; NCI-H226 lung; NCI-H322M lung; HOP-62 NSCLC; NCI-H460 lung; HOP-92 NSCLC; NCI-H522 lung; A549/ATCC NSCLC; 786-0 renal; COLO 205 colon; DU-145 prostate; K-562 leukemia; MALME-3M melanoma; MDA-MB-231 breast; RXF 393 renal; SF-268 CNS; SF-295 CNS; SF-539 CNS; UACC-257 melanoma; M14 melanoma.
What all share (experiment): NCI-60 one-dose screen, 48 h (100 = growth as untreated, 0 = no growth, -100 = all killed)
Common to all, as to conditions: 10 µM unless noted

Compounds without any hit were thinned out: in the full panel of roughly 83,000, 20% have a hit.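 The test compound was applied at a single concentration to cells in 96-well plates for 48 hours, and percent growth was recorded.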 Unmarked numbers belong to inactive results. Active and inactive are the calls of the source. Rule for the calls: active = growth percent below 10; inactive = the rest.

With `CC1(C)CC[C@]23CC[C@]4(C)[C@H](CC[C@@H]5[C@@]6(C)C/C(=C/c7cccnc7)C(=O)C(C)(C)[C@@H]6CC[C@]54C)[C@H]2[C@H]1OC3=O`, the growth in the test on NCI-H23 lung was 46.7% [100 µM]; with NCI-H226 lung, 24.6% [100 µM]; in the test with NCI-H322M lung, 65.2% [100 µM]; in the test with HOP-62 NSCLC it was 25.2% [100 µM]; with NCI-H460 lung, 23.2% [100 µM]; in the test with HOP-92 NSCLC it was 24.8% [100 µM]. Moreover, the growth is 30.5% [100 µM] with NCI-H522 lung; 44.8% [100 µM] with A549/ATCC NSCLC; 45.5% [100 µM] in the test on 786-0 renal; 23.1% [100 µM] in the test with COLO 205 colon; 56.9% [100 µM] with DU-145 prostate; 33% [100 µM] in the test on K-562 leukemia. Also, the growth was 31.2% [100 µM] in the test with MALME-3M melanoma; 35.8% [100 µM] with MDA-MB-231 breast; 38.8% [100 µM] with RXF 393 renal; 66.3% [100 µM] in the test on SF-268 CNS; 46.7% [100 µM] in the test on SF-295 CNS; 63.2% [100 µM] in the test with SF-539 CNS. Besides, the growth in the test on UACC-257 melanoma is 31.9% [100 µM]; with M14 melanoma, 52.1% [100 µM].

With `Cc1cc(NN=C(c2ccc(O)cc2)c2ccc(O)cc2)c([N+](=O)[O-])cc1[N+](=O)[O-]`, the growth in the test with NCI-H23 lung is 31.9%; in the test on NCI-H226 lung it was 99.2%; in the test on NCI-H322M lung, 59.1%; in the test with HOP-62 NSCLC it was 54.2%; in the test on NCI-H460 lung, 27.3%; with HOP-92 NSCLC it was 40%. The growth is 15.4% in the test on NCI-H522 lung; 11.8% with A549/ATCC NSCLC; -5.42% (active) in the test with 786-0 renal; 98.6% in the test with COLO 205 colon; 81.8% in the test with DU-145 prostate; 99.1% in the test with K-562 leukemia. In addition, the growth in the test with MALME-3M melanoma is 100%; in the test on MDA-MB-231 breast, 59.6%; with RXF 393 renal it was 25.7%; in the test with SF-268 CNS, 53.9%; in the test with SF-295 CNS, 43.6%; with SF-539 CNS it was 69.5%. The growth is 42.5% in the test with UACC-257 melanoma and 36.8% with M14 melanoma.

As for `CCN(CC)CC(C)Nc1ccc(C)c2sc3ccccc3c(=O)c12` (stereo not given), the growth in the test on NCI-H23 lung is 65.9%; with NCI-H226 lung, 74.2%; with NCI-H322M lung it was 91.8%; in the test with HOP-62 NSCLC, 76.3%; in the test on NCI-H460 lung, 19.5%; in the test on HOP-92 NSCLC, 38.2%. In addition, the growth with NCI-H522 lung was 64.8%; in the test with A549/ATCC NSCLC it was 32.7%; in the test with 786-0 renal, 53.1%; in the test with COLO 205 colon, 37.9%; in the test on DU-145 prostate it was 82%; in the test with K-562 leukemia, 44.2%. Further, the growth was 65.2% in the test on MALME-3M melanoma; 28.7% in the test on MDA-MB-231 breast; 39.5% with RXF 393 renal; 58.9% in the test with SF-268 CNS; 76.2% in the test with SF-295 CNS; 44.2% in the test on SF-539 CNS. In addition, the growth in the test with UACC-257 melanoma was 0.527% (active); with M14 melanoma, 3.81% (active).

Take `O=C1/C(=C\c2cn(CC(O)CN3CCCCC3)c3ccccc23)c2ccccc2N1c1c(Cl)cccc1Cl` (stereo not given): the growth with NCI-H23 lung was -47.4% (active); in the test on NCI-H226 lung, -73.9% (active); with NCI-H322M lung it was -90.4% (active); in the test on HOP-62 NSCLC, -91% (active); in the test with NCI-H460 lung it was -82.7% (active); in the test with HOP-92 NSCLC, -87.4% (active). Further, the growth with NCI-H522 lung is -77.5% (active); with A549/ATCC NSCLC, -90.4% (active); in the test with 786-0 renal, -72.6% (active); in the test on COLO 205 colon, -99.1% (active); in the test with DU-145 prostate, -99.8% (active); in the test on K-562 leukemia it was -35.6% (active). Also, the growth was -65.9% (active) with MALME-3M melanoma; -81.6% (active) in the test with MDA-MB-231 breast; -87.6% (active) in the test with RXF 393 renal; -76.8% (active) with SF-268 CNS; -82.7% (active) in the test on SF-295 CNS; -82.4% (active) with SF-539 CNS. For the same compound, the growth with UACC-257 melanoma was -98.1% (active); with M14 melanoma, -81.1% (active).

For `COc1ccc2nc3cc(Cl)ccc3c(Nc3ccc(O)cc3)c2c1`, the growth in the test with NCI-H23 lung was 72.8%; with NCI-H226 lung, 74.4%; in the test with NCI-H322M lung it was 90.5%; with HOP-62 NSCLC it was 68.8%; in the test with NCI-H460 lung, 23.1%; in the test on HOP-92 NSCLC, 78.9%. Moreover, the growth is 72.5% in the test with NCI-H522 lung; 46.6% in the test with A549/ATCC NSCLC; 84% in the test with 786-0 renal; 76.8% in the test on COLO 205 colon; 48.4% in the test with DU-145 prostate; 54.8% in the test on K-562 leukemia. The growth is 83.5% in the test on MALME-3M melanoma; 84.4% in the test with MDA-MB-231 breast; 83.2% with RXF 393 renal; 72.8% in the test with SF-268 CNS; 84.9% in the test on SF-295 CNS; 80.8% with SF-539 CNS. Moreover, the growth with UACC-257 melanoma was 102%; with M14 melanoma, 94.8%.

Turning to `CC(C)C1=NOC(=O)C1=Cc1cn(-c2ccccc2)nc1-c1ccc(Br)cc1`, the growth in the test on NCI-H23 lung was 85.8%; in the test on NCI-H226 lung, 93.7%; in the test on NCI-H322M lung, 90.5%; in the test on HOP-62 NSCLC, 91.3%; in the test with NCI-H460 lung it was 83.5%; in the test with HOP-92 NSCLC, 83.1%. For the same compound, the growth in the test with NCI-H522 lung was 86%; in the test with A549/ATCC NSCLC, 98.2%; in the test on 786-0 renal it was 82.9%; in the test on COLO 205 colon, 97.8%; in the test with DU-145 prostate, 92.9%; in the test with K-562 leukemia, 43.4%. Also, the growth in the test on MALME-3M melanoma was 87.7%; in the test on MDA-MB-231 breast, 91.5%; in the test with RXF 393 renal, 70.3%; in the test with SF-268 CNS, 102%; in the test with SF-295 CNS, 96.8%; in the test with SF-539 CNS, 78.5%. The growth in the test on UACC-257 melanoma is 100%; with M14 melanoma it was 76.6%.

For the compound `COc1ccc2c(c1)C(C)Cc1c(Cl)nc(C)nc1N2C` (stereo not given), the growth with NCI-H23 lung was 25.8%; in the test on NCI-H226 lung it was 38.6%; with NCI-H322M lung it was 58.8%; in the test with HOP-62 NSCLC it was 29.4%; in the test with NCI-H460 lung it was 12.3%; in the test on HOP-92 NSCLC, 41.7%. Moreover, the growth in the test on NCI-H522 lung is -17% (active); with A549/ATCC NSCLC, 21.8%; in the test on 786-0 renal, 38.2%; with COLO 205 colon it was -20.9% (active); in the test with DU-145 prostate it was 34%; with K-562 leukemia, 11.7%. Moreover, the growth in the test with MALME-3M melanoma was 80.7%; with MDA-MB-231 breast it was 19%; in the test on RXF 393 renal it was -0.792% (active); in the test with SF-268 CNS, 43.2%; in the test with SF-295 CNS, 7.77% (active); with SF-539 CNS, 4.64% (active). The values for the growth in the test with UACC-257 melanoma and with M14 melanoma were 78.1% and 13.5%, respectively.

In the case of `O=C(CSc1nccc(Nc2ccc(S(=O)(=O)Nc3ccccn3)cc2)n1)c1ccc(Cl)cc1`, the growth with NCI-H23 lung was 80.3%; in the test with NCI-H226 lung, 89%; in the test on NCI-H322M lung, 104%; in the test on HOP-62 NSCLC, 83.5%; in the test on NCI-H460 lung it was 104%; with HOP-92 NSCLC, 92.8%. Moreover, the growth is 75.4% in the test on NCI-H522 lung; 105% with A549/ATCC NSCLC; 102% in the test with 786-0 renal; 110% in the test on COLO 205 colon; 103% with DU-145 prostate; 86.6% in the test on K-562 leukemia. For the same compound, the growth in the test on MALME-3M melanoma was 112%; in the test with MDA-MB-231 breast, 85.8%; with RXF 393 renal, 106%; in the test on SF-268 CNS, 95.1%; in the test on SF-295 CNS, 98.2%; with SF-539 CNS, 95.3%. Further, the growth in the test with UACC-257 melanoma was 91.3%; in the test on M14 melanoma, 107%.

The record behind these values is PubChem BioAssay (NCI).
